# Data published in PubChem BioAssay (Tox21).
# Inconclusive results are not listed. Where a call stands in place of a potency, no number is given. Calls of active or inactive are those of the source. Unless noted, calls come from the whole dose curve; as a rule, active = well fitted curve in the direction sought with a large enough effect in the repeat runs; inconclusive = weak or mixed curves; inactive = no such curve, though single readings can be large; an effect the other way counts as inactive or inconclusive. Positions of bridges follow the written chain, without caps; N, C: chain ends. Non-standard residues stand in square brackets, D forms with d. Residues, ends and D or L forms follow the SMILES beside them. *: point of attachment. X2 = CC[C@H](C)CCCCC(=O)*; Dab = NCC[C@H](N)C(=O)O
# Legend:
# [1] = qHTS assay for small molecules that induce genotoxicity in human embryonic kidney cells expressing luciferase-tagged ATAD5 (AID 651632); note: nearly all actives have a fitted effect of over 15% in size
# Summary of the method: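 Luminescent reporter readout, HEK293T ATAD5-luc line: 16 hr drug exposure (37C, 5% CO2) followed by Amplite, 30 min RT.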
# [2] = qHTS assay for small molecule agonists of the p53 signaling pathway - cell viability (AID 651633; calls by dose curve;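 note: p53RE-bla HCT reporter cells with a stable beta-lactamase p53 reporter; nearly all actives have a fitted effect of over 30% in size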)
# Summary of the method: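 Viability counter-read: CellTiter-Glo luminescence (30 min, room temperature) in the same p53RE-bla plates. These plates had been exposed to compounds for 16 h at 37 C.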
# [3] = qHTS assay for small molecules that induce genotoxicity in human embryonic kidney cells expressing luciferase-tagged ATAD5 - cell viability (AID 651634; calls by dose curve; note: nearly all actives have a fitted effect of over 25% in size)
# Summary of the method: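 Viability read: CellTiter-Fluor fluorescence, 30 min at 37C. Cells: HEK293T, luciferase-tagged ATAD5. Exposure: 15.5 hr, 37C, 5% CO2, compound or DMSO vehicle.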
# [4] = qHTS assay for small molecule disruptors of the mitochondrial membrane potential - cell viability (AID 720634; calls by dose curve;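 note: human HepG2 liver cancer cells; nearly all actives have a fitted effect of over 20% in size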)
# Summary of the method: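 HepG2, 1 hr compound, 37 C. ATP luminescence via CellTiter-Glo, 30 min RT, same well as m-MPI.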
# [5] = qHTS assay for small molecule disruptors of the mitochondrial membrane potential (AID 720635)
# Summary of the method: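 Mitochondrial membrane potential tracked with Mito-MPS dye, red aggregates (ex 540/em 590 nm) against green monomers (ex 490/em 535 nm). Compound treatment 1 hr at 37C, dye 30 min in HepG2.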
# [6] = qHTS assay to test for compound auto fluorescence at 590 nm (red) in HepG2 cells (AID 720674)
# Summary of the method: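 1 hr compound incubation on HepG2 cells, 37 C, 5% CO2; plate read ex 540 nm / em 590 nm; intensities reported as Rose Bengal sodium equivalents.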
# [7] = qHTS assay to test for compound auto fluorescence at 535 nm (green) in HepG2 cells (AID 720675)
# [8] = qHTS assay to test for compound auto fluorescence at 460 nm (blue) in HEK293 cells (AID 720678)
# Summary of the method: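 HEK293 cells (2,000/well, medium with 10% dialyzed FBS) attached 4-5 hr, then exposed to compound overnight at 37C, 5% CO2. Blue fluorescence read at 405/460 nm, with triamterene as reference fluorophore.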
# [9] = qHTS assay to test for compound auto fluorescence at 590 nm (red) in HEK293 cells (AID 720679)
# Summary of the method: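 HEK293 cells (2,000/well, 10% dialyzed FBS) attached 4-5 hr, then dosed with compound or DMSO and incubated overnight at 37C, 5% CO2. Red fluorescence read at 540/590 nm, Rose Bengal sodium as reference fluorophore.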
# [10] = qHTS assay to test for compound auto fluorescence at 535 nm (green) in HEK293 cells (AID 720680)
# [11] = qHTS assay to test for compound auto fluorescence at 460 nm (blue) in HEK293 cell free culture (AID 720681)
# Summary of the method: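 Blue fluorescence (Ex 405/Em 460 nm, triamterene-equivalent) was read immediately after pin transfer of compound or DMSO into medium (DMEM, 10% FBS) without cells.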
# [12] = qHTS assay to test for compound auto fluorescence at 535 nm (green) in HEK293 cell free culture (AID 720682)
# Summary of the method: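 No cells present: wells hold DMEM supplemented with 10% FBS, into which compound or vehicle is pinned. Green emission is then recorded (485 nm excitation, 535 nm emission) and scaled to fluorescein.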
# [13] = qHTS assay to test for compound auto fluorescence at 590 nm (red) in HEK293 cell free culture (AID 720683)
# Summary of the method: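 Red-channel autofluorescence of compounds in culture medium (DMEM, 10% FBS), no cells, measured at 540/590 nm. Rose Bengal sodium is the reference fluorophore for equivalence.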
# [14] = qHTS assay to test for compound auto fluorescence at 590 nm (red) in HepG2 cell free culture (AID 720684)
# Summary of the method: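 Steps: dispense MEM/10% FBS medium, no cells; pin compound or DMSO vehicle; read red channel, Ex/Em 540/590 nm. Output given as Rose Bengal sodium equivalents.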
# [15] = qHTS assay to test for compound auto fluorescence at 460 nm (blue) in HepG2 cell free culture (AID 720685)
# Summary of the method: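 Compound (23 nL) or DMSO pinned into cell-free MEM with 10% FBS; blue fluorescence read at 405/460 nm excitation/emission, expressed as auto-fluorescence equivalency to triamterene.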
# [16] = qHTS assay to test for compound auto fluorescence at 535 nm (green) in HepG2 cell free culture (AID 720686)
# [17] = qHTS assay to test for compound auto fluorescence at 460 nm (blue) in HepG2 cells (AID 720687)
# Summary of the method: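 Blue-channel autofluorescence (Ex/Em 405/460 nm, triamterene-equivalent) was measured after 1 hr compound exposure at 37 C, 5% CO2. Cells were HepG2, plated overnight at 37 C in MEM plus 10% FBS.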
# [18] = qHTS assay for small molecule agonists of the p53 signaling pathway (AID 651631; calls by dose curve; note: nearly all actives have a fitted effect of over 15% in size; note: potency is the fitted concentration of half-maximal effect)
# Summary of the method: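 Agonist mode screen using a stably integrated beta-lactamase gene under p53 response elements in HCT-116 cells. Compound exposure lasts 16 h at 37 °C; fluorescence intensity is measured following 2 h FRET substrate loading.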
# [19] = molecular target: Glucocorticoid receptor (Homo sapiens) (UniProt P04150); assay: qHTS assay to identify small molecule agonists of the glucocorticoid receptor (GR) signaling pathway (AID 720691; active = well fitted activation curve with a large enough effect in the signal ratio in the repeat runs, not every such curve was filed as active; the % refers to the signal ratio; note: potency is the fitted concentration of half-maximal effect); settings: GR-bla HeLa, beta-lactamase reporter ratio, 18 h; activation: at 62.4 µM (top of the series)
# Summary of the method: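 qHTS in GR-bla HeLa cells: 4 h settling at 37 C/5% CO2, 18 h compound incubation at 37 C, 2 h LiveBLAzer B/G FRET substrate at room temperature, fluorescence intensity measured.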
# [20] = molecular target: Glucocorticoid receptor (Homo sapiens) (UniProt P04150); assay: qHTS assay to identify small molecule antagonists of the glucocorticoid receptor (GR) signaling pathway (AID 720692; active = well fitted inhibition curve with a large enough effect in the signal ratio in the repeat runs, not every such curve was filed as active; the % refers to the signal ratio)
# Summary of the method: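 Inhibition of glucocorticoid signalling is measured in HeLa cells with a GRE-controlled beta-lactamase reporter; cells are co-treated with compound and 5 nM dexamethasone (final) for 18 h before FRET substrate readout.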
# Chain of Glucocorticoid receptor (Homo sapiens) (P04150 whole entry, looked up): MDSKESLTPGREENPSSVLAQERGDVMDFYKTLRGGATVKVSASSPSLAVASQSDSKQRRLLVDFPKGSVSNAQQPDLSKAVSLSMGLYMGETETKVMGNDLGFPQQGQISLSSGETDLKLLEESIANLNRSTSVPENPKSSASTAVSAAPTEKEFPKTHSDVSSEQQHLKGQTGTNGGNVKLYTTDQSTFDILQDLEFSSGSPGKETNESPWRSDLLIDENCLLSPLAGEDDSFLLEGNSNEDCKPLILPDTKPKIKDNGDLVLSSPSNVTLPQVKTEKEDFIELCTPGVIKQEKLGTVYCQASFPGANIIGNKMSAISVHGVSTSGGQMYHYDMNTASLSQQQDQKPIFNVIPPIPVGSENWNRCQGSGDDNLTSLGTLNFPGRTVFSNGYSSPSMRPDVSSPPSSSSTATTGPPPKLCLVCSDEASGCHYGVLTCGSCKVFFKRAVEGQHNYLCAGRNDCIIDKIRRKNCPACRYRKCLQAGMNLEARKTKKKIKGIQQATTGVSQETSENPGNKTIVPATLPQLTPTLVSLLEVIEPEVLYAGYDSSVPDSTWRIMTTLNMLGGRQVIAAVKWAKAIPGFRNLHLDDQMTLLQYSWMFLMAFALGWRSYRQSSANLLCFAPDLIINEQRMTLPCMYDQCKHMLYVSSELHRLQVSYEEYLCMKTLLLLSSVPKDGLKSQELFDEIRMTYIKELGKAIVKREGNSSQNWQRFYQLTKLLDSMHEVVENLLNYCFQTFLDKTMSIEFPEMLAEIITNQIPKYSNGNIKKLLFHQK
Structure (SMILES),Potency [1],Potency [2],Potency [3],Potency [4],Potency [5],Potency [6],Potency [7],Potency [8],Potency [9],Potency [10],Potency [11],Potency [12],Potency [13],Potency [14],outcome [15],Potency [16],outcome [17],Potency [18],Potency [19],Potency [20]
CNC(C)CCC=C(C)C (stereo not given),inactive,inactive,inactive,inactive,inactive,inactive,inactive,inactive,inactive,inactive,inactive,inactive,inactive,inactive,inactive,inactive,inactive,,,
O=C(Nc1ccc(O)cc1)c1ccccc1O,,inactive,inactive,,,inactive,inactive,inactive,inactive,inactive,inactive,inactive,inactive,inactive,inactive,inactive,inactive,inactive,inactive,inactive
CC[C@H](C)CCCCC(=O)N[C@@H](CCN)C(=O)N[C@H](C(=O)N[C@@H](CCN)C(=O)N[C@H]1CCNC(=O)[C@H]([C@@H](C)O)NC(=O)[C@H](CCN)NC(=O)[C@H](CCN)NC(=O)[C@H](CC(C)C)NC(=O)[C@@H](CC(C)C)NC(=O)[C@H](CCN)NC1=O)[C@@H](C)O (X2-[Dab]T[Dab][Dab][Dab][dL]L[Dab][Dab]T; lactam 4-C),inactive,inactive,inactive,inactive,inactive,inactive,inactive,inactive,inactive,inactive,inactive,inactive,inactive,inactive,inactive,inactive,inactive,,inactive,
CN[C@@H]1[C@H](O[C@H]2[C@H](O[C@H]3[C@H](O)[C@@H](O)[C@H](N=C(N)N)[C@@H](O)[C@@H]3N=C(N)N)O[C@@H](C)[C@]2(O)C=O)O[C@@H](CO)[C@H](O)[C@H]1O,inactive,inactive,inactive,inactive,inactive,inactive,inactive,inactive,inactive,inactive,inactive,inactive,inactive,inactive,inactive,inactive,inactive,,inactive,
O=P(O)(O)OC[C@H](O)CO,inactive,inactive,inactive,inactive,inactive,inactive,inactive,inactive,inactive,inactive,inactive,inactive,inactive,inactive,inactive,inactive,inactive,,,
CC(/C=C/C=C(\C)C(=O)O[C@@H]1O[C@H](CO[C@@H]2O[C@H](CO)[C@@H](O)[C@H](O)[C@H]2O)[C@@H](O)[C@H](O)[C@H]1O)=C\C=C\C=C(C)\C=C\C=C(/C)C(=O)O[C@@H]1O[C@H](CO[C@@H]2O[C@H](CO)[C@@H](O)[C@H](O)[C@H]2O)[C@@H](O)[C@H](O)[C@H]1O,inactive,inactive,inactive,inactive,inactive,inactive,inactive,inactive,inactive,inactive,inactive,inactive,inactive,inactive,inactive,inactive,inactive,,inactive,
CC(=O)N[C@@H](C=O)[C@@H](O)[C@H](O)[C@H](O)CO,inactive,inactive,inactive,inactive,inactive,inactive,inactive,inactive,inactive,inactive,inactive,inactive,inactive,inactive,inactive,inactive,inactive,,,
O=C(O)CCC/C=C\C[C@@H]1[C@@H](/C=C/[C@@H](O)COc2cccc(C(F)(F)F)c2)[C@H](O)C[C@@H]1O,inactive,inactive,inactive,inactive,inactive,inactive,inactive,inactive,inactive,inactive,inactive,inactive,inactive,inactive,inactive,inactive,inactive,,inactive,
CC(=O)Oc1c(C)cc(OCC(O)CNC(C)C)c(C)c1C (stereo not given),,,inactive,inactive,inactive,inactive,inactive,inactive,inactive,inactive,inactive,inactive,inactive,inactive,inactive,inactive,inactive,inactive,21.3 µM (active),inactive
CC(CN(C)C)CN1c2ccccc2S(=O)(=O)c2ccccc21 (stereo not given),inactive,inactive,inactive,inactive,inactive,inactive,inactive,inactive,inactive,inactive,inactive,inactive,inactive,inactive,inactive,inactive,inactive,,,
CCCN(CC)C(CC)C(=O)Nc1c(C)cccc1C (stereo not given),,inactive,inactive,,,inactive,inactive,inactive,inactive,inactive,inactive,inactive,inactive,inactive,inactive,inactive,inactive,inactive,inactive,inactive
CC[C@@H](C(=O)O)[C@@H]1O[C@@H]([C@@H](C)[C@H](O)[C@H](C)C(=O)[C@H](CC)[C@H]2O[C@]3(C=C[C@@H](O)[C@]4(CC[C@@](C)([C@H]5CC[C@](O)(CC)[C@H](C)O5)O4)O3)[C@H](C)C[C@@H]2C)[C@@H](C)C[C@@H]1C,,inactive,,inactive,,inactive,inactive,inactive,inactive,inactive,inactive,inactive,inactive,inactive,inactive,inactive,inactive,3.76 µM (active),inactive,
Nc1nc2[nH]cc(CCc3ccc(C(=O)N[C@@H](CCC(=O)O)C(=O)O)cc3)c2c(=O)[nH]1,inactive,inactive,inactive,inactive,inactive,inactive,inactive,inactive,inactive,inactive,inactive,inactive,inactive,inactive,inactive,inactive,inactive,,,
